In PubChem BioAssay (NCI) one finds growth data, which are given here for 17 compounds.

Several values for one entry are separate records, joined by “and”; a condition that tells them apart may be missing. Equal values may be shown once. This is part of a sample that, as a whole, favours compounds with a hit. Of some 83,000 tested, about 20% had one in any assay.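 Activity criterion: percent growth below 10, measured after cells in 96-well plates were exposed to a single compound concentration for 48 hours.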 Unmarked numbers belong to inactive results. Activity calls are given as the source filed them.

Holding throughout (test): NCI-60 one-dose screen, 48 h (100 = growth as untreated, 0 = no growth, -100 = all killed)
One experiment has as its system T-47D breast. Conditions: 10 µM unless noted.
Another experiment concerns BT-549 breast. Particulars: 10 µM unless noted.
A further experiment deals with MDA-MB-435 melanoma. Particulars: 10 µM unless noted.
The test system of another experiment is SW-620 colon. Particulars: 10 µM unless noted.
The next experiment concerns MCF7 breast.
For a further experiment, the system named is HCT-116 colon. Conditions: 10 µM unless noted.
Another experiment concerns HCC-2998 colon. Conditions: 10 µM unless noted.
A further experiment deals with KM12 colon. Particulars: 10 µM unless noted.

Turning to `CC1=CC(=NC(=O)CBr)C=C/C1=N\S(=O)(=O)c1ccccc1`, the growth in the experiment on T-47D breast is 12.3%; with BT-549 breast, 65.6%; in the experiment with MDA-MB-435 melanoma, 43.4%; in the experiment with SW-620 colon it was 17%; in the experiment on MCF7 breast (10 µM unless noted) it was 16.3%; in the experiment with HCT-116 colon, 22.8%. Also, the growth in the experiment with HCC-2998 colon was 110%; with KM12 colon, 106%.
On to `O=C1/C(=C/c2ccccc2)CCC/C1=C\c1ccccc1`, for which the growth in the experiment with T-47D breast is 82%; with BT-549 breast, 80.5%; in the experiment on MDA-MB-435 melanoma it was 13.2%; with SW-620 colon, 22%; in the experiment with MCF7 breast (10 µM unless noted), 30.7%; in the experiment with HCT-116 colon, -79% (active). Also, the values for the growth in the experiment with HCC-2998 colon and in the experiment on KM12 colon were 81.4% and 10.1%, respectively.
With `CC1(C)OCC(COC(c2ccccc2)(c2ccccc2)c2ccccc2)O1` (stereo unspecified), the growth in the experiment on T-47D breast is 84.3%; with BT-549 breast, 119%; in the experiment with MDA-MB-435 melanoma, 106%; with SW-620 colon, 104%; with MCF7 breast (10 µM unless noted) it was 100%; with HCT-116 colon, 89.7%. The growth was 97.4% with HCC-2998 colon and 96.5% with KM12 colon.
For the compound `Cc1ccc(Nc2ccc(O)c3c2C(=O)c2c(O)ccc(Nc4ccc(C)cc4)c2C3=O)cc1`, the growth in the experiment on T-47D breast is 96.9%; in the experiment with BT-549 breast, 113%; with MDA-MB-435 melanoma it was 104%; with SW-620 colon, 103%; in the experiment with MCF7 breast (10 µM unless noted) it was 98%; in the experiment with HCT-116 colon, 93.5%. Further, the growth in the experiment with HCC-2998 colon is 113%; in the experiment with KM12 colon, 112%.
Consider `COc1cccc2c1C(=O)c1c(O)c3c(c(O)c1C2=O)C[C@@](O)(C(=O)CO)C[C@@H]3OC1CC(OC(C)=O)C(OC(C)=O)C(C)O1` (stereo partly specified), for which the growth with T-47D breast was -27.3% (active); with BT-549 breast it was -39.7% (active); in the experiment with MDA-MB-435 melanoma, 7.04% (active); in the experiment on SW-620 colon it was 3.7% (active); in the experiment with MCF7 breast (10 µM unless noted) it was 4.45% (active); with HCT-116 colon, -80% (active). Further, the growth was -72% (active) with HCC-2998 colon and -39% (active) in the experiment with KM12 colon.
Consider `CN(C)c1ccc(C(=C2C=CC(=[N+](C)C)C=C2)c2ccc(N(C)C)cc2)cc1`, for which the growth in the experiment on T-47D breast is -19.2% (active); in the experiment on BT-549 breast, -66% (active); in the experiment with MDA-MB-435 melanoma, -82.6% (active); in the experiment with SW-620 colon, -67.2% (active); in the experiment on MCF7 breast (10 µM unless noted), -71.6% (active); with HCT-116 colon, -83.3% (active). Besides, the growth is -91.6% (active) with HCC-2998 colon and -95.6% (active) with KM12 colon.
On to `C/C(=N/NC(N)=S)c1ccc(C)cc1`, for which the growth with T-47D breast was 22%; with BT-549 breast it was 105%; with MDA-MB-435 melanoma, 96.1%; in the experiment with SW-620 colon, 75.3%; with MCF7 breast (10 µM unless noted), 25.6%; with HCT-116 colon, 8.6% (active). The figures for the growth in the experiment with HCC-2998 colon and in the experiment on KM12 colon were 110% and 104%, respectively.
As for `OC(c1cc(-c2ccc(Cl)cc2)nc2c(Cl)cccc12)C1CCCCN1` (stereo unspecified), the growth with T-47D breast was -82.9% (active); in the experiment with BT-549 breast, 73.6%; in the experiment with MDA-MB-435 melanoma, -78.8% (active); in the experiment with SW-620 colon, -86.2% (active); in the experiment with MCF7 breast (10 µM unless noted), -88.7% (active); in the experiment on HCT-116 colon it was -28.8% (active). Moreover, the growth in the experiment with HCC-2998 colon was -68.9% (active); in the experiment with KM12 colon, -89% (active).
As for `O=C1Nc2ccc(Br)cc2C1=O`, the growth was 96.2% in the experiment on T-47D breast; 105% with BT-549 breast; 98.3% in the experiment with MDA-MB-435 melanoma; 86% with SW-620 colon; 91.5% in the experiment on MCF7 breast (10 µM unless noted); 94.2% in the experiment on HCT-116 colon. Moreover, the growth is 111% in the experiment with HCC-2998 colon and 96.7% in the experiment with KM12 colon.
For the compound `CCCC[n+]1c(/C=C\c2c(OC)cc(OC)cc2OC)ccc2ccccc21`, the growth in the experiment on T-47D breast was -3.69% (active); in the experiment on BT-549 breast, 15.5%; in the experiment on MDA-MB-435 melanoma, -41.2% (active); in the experiment with SW-620 colon, 5.08% (active); with MCF7 breast (10 µM unless noted) it was 4.3% (active); with HCT-116 colon it was 2.83% (active). The results for the growth with HCC-2998 colon and in the experiment on KM12 colon were 2.5% (active) and -78.6% (active), respectively.
For `CC(C)=CCCC(C)C1=C(O)C(=O)C(C)=CC1=O` (stereo unspecified), the growth in the experiment with T-47D breast was -66.9% (active); with BT-549 breast, 24.7%; in the experiment with MDA-MB-435 melanoma, 102%; in the experiment on SW-620 colon, -49.5% (active); in the experiment on MCF7 breast (10 µM) it was 66.9%; in the experiment on MCF7 breast (100 µM) it was -52.3% (active) and -33.3% (active). Besides, the figures for the growth with HCT-116 colon, in the experiment with HCC-2998 colon and in the experiment on KM12 colon were -85.2% (active), 100% and 86.8%, respectively.
`CC(C)c1ccc(Nc2n[nH]c(=S)s2)cc1`: the growth is 85.6% in the experiment on T-47D breast; 96.2% in the experiment with BT-549 breast; 97.1% in the experiment with MDA-MB-435 melanoma; 110% in the experiment with SW-620 colon; 101% with MCF7 breast (10 µM unless noted); 101% in the experiment with HCT-116 colon. For the same compound, the growth in the experiment with HCC-2998 colon was 91%.
Turning to `CC1(C)OC2C(COC(c3ccccc3)(c3ccccc3)c3ccccc3)OC(c3c[nH]c4c(N)ncnc34)C2O1` (stereo unspecified), the growth in the experiment on T-47D breast was 43.2%; in the experiment with BT-549 breast, 77.5%; in the experiment on MDA-MB-435 melanoma, 62.4%; with SW-620 colon, 63.9%; in the experiment with MCF7 breast (10 µM unless noted), 35%; in the experiment with HCT-116 colon, 46.7%. Moreover, the growth in the experiment on HCC-2998 colon was 85.7%; in the experiment on KM12 colon it was 50.3%.
`S=C1SCN(Cc2cccs2)CN1Cc1cccs1`: the growth with T-47D breast is 56.5%; in the experiment on BT-549 breast, 98.5%; with MDA-MB-435 melanoma, 93.3%; with SW-620 colon, 82.4%; in the experiment on MCF7 breast (10 µM unless noted), 43.9%; in the experiment on HCT-116 colon it was 99.4%. Besides, the growth in the experiment on HCC-2998 colon is 116%; in the experiment with KM12 colon it was 91.2%.
For the compound `COc1cc2c(c(OC)c1OC)-c1ccc(NCc3ccccc3)c(=O)cc1[C@@H](NC(C)=O)CC2`, the growth in the experiment with T-47D breast was 59.4%; with BT-549 breast it was 0.422% (active); in the experiment on MDA-MB-435 melanoma, -54.8% (active); with SW-620 colon it was 16.6%; with MCF7 breast (10 µM unless noted) it was 7.93% (active); in the experiment on HCT-116 colon, 9.33% (active). Further, the growth is 10.6% with HCC-2998 colon and 12.7% in the experiment with KM12 colon.
For `CC/C(=C(/CC)c1ccc(O)cc1)c1ccc(O)cc1`, the growth in the experiment on T-47D breast is 72.4%; with BT-549 breast, 64.3%; in the experiment on MDA-MB-435 melanoma, -18.7% (active); in the experiment on SW-620 colon it was 44.6%; in the experiment on MCF7 breast (10 µM unless noted) it was 26.2%; in the experiment with HCT-116 colon it was 29.3%. Also, the values for the growth in the experiment with HCC-2998 colon and with KM12 colon were 70.2% and 44.1%, respectively.
Turning to `Cc1ccccc1NC(=O)Cc1csc2[n+]1C(=O)/C(=C/c1ccc([N+](=O)[O-])cc1)S2`, the growth with T-47D breast is 84.2%; in the experiment on BT-549 breast, 88.9%; with MDA-MB-435 melanoma, 97.5%; in the experiment on SW-620 colon, 107%; in the experiment with MCF7 breast (10 µM unless noted), 92.7%; in the experiment on HCT-116 colon, 84.4%. Besides, the growth in the experiment with HCC-2998 colon was 82.2%; in the experiment with KM12 colon, 98.4%.
